PubChem BioAssay (EPA / NIEHS)
Where “and” joins values, the source holds several entries; their conditions need not be identical. Identical values can stand only once. Records with an inconclusive call do not appear. More than one record can exist for a structure, and the calls need not agree. Calls of active or inactive are those of the source. Rule for the calls, unless noted: active = hit-call score of the fitted dose curve at least 0.9, where 1 is the maximum; inconclusive = response in the unintended direction; inactive = score below 0.9.

What was measured:
[1] = read-out: Transforming Growth Factor (TGFA), TGFA (gene 7039); test: LTEA_HepaRG_TGFA: Life Technologies and Expression Analysis (LTEA) Assay for Transforming Growth Factor (TGFA) using HepaRG (AID 2283532; active = hit-call score of the fitted dose curve at least 0.9, where 1 is the maximum; inactive = score below 0.9); settings: mRNA level, 48 h; actives raise or lower the signal
Outline: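 Differentiated HepaRG cells exposed 48 hours in serum-free induction medium, 0.5% DMSO vehicle, 8-point half-log series from 100 uM, in duplicate. TGFA mRNA by TaqMan qRT-PCR, normalised to ACTB, GAPDH, POLR2A; bidirectional fit versus DMSO.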

[2] = read-out: Transforming Growth Factor (TGFB1), TGFB1 (gene 7040); test: LTEA_HepaRG_TGFB1: Life Technologies and Expression Analysis (LTEA) Assay for Transforming Growth Factor (TGFB1) Transporter using HepaRG (AID 2283533; active = hit-call score of the fitted dose curve at least 0.9, where 1 is the maximum; inactive = score below 0.9); settings: mRNA level, 48 h; actives raise or lower the signal
Outline: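 qRT-PCR readout of TGFB1 transcript in HepaRG lysates, normalized to three housekeeping genes; gain or loss of signal fitted relative to 0.5% DMSO vehicle. Exposure: 48 h, 8-point curve from 100 uM, duplicate wells.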

TIMP1, TIMP1 (gene 7076) = test: LTEA_HepaRG_TIMP1: Life Technologies and Expression Analysis (LTEA) Assay for TIMP1 using HepaRG (AID 2283534; active = hit-call score of the fitted dose curve at least 0.9, where 1 is the maximum; inactive = score below 0.9;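 note: TaqMan qRT-PCR signal normalized to ACTB GAPDH and POLR2A housekeeping genes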); settings: mRNA level, 48 h; actives raise or lower the signal
Outline: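 HepaRG, 48 h exposure, 8-pt half-log series from 100 uM in 0.5% DMSO, duplicates; TIMP1 transcript by Fluidigm qRT-PCR, housekeeping-normalized; bidirectional curve fit vs DMSO baseline.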

[3] = read-out: Tumor necrosis factor receptor 1 (TNFRSF1A), TNFRSF1A (gene 7132); test: LTEA_HepaRG_TNFRSF1A: Life Technologies and Expression Analysis (LTEA) Assay for Tumor necrosis factor receptor 1 (TNFRSF1A) using HepaRG (AID 2283535; active = hit-call score of the fitted dose curve at least 0.9, where 1 is the maximum; inactive = score below 0.9); settings: mRNA level, 48 h; actives raise or lower the signal
Outline: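 HepaRG, 48 h plating then 48 h chemical exposure, serum-free induction media; 8-pt CRC from 100 uM, half-log, 0.5% DMSO vehicle, duplicates. Readout: TaqMan qRT-PCR (Fluidigm), housekeeping-gene normalized; bidirectional fit vs DMSO.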

[4] = read-out: Cellular tumor antigen p53 (Homo sapiens) (UniProt P04637); test: LTEA_HepaRG_TP53: Life Technologies and Expression Analysis (LTEA) Assay for Tumor Protein P53 (TP53) using HepaRG (AID 2283537; active = hit-call score of the fitted dose curve at least 0.9, where 1 is the maximum; inactive = score below 0.9); settings: mRNA level, 48 h; actives raise or lower the signal
Outline: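 Gain or loss of TP53 mRNA signal is scored relative to 0.5% DMSO after 48 h chemical treatment of HepaRG liver cells, tested in duplicate at eight half-log concentrations up to 100 uM.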

[5] = read-out: UDP glucuronosyltransferase (UGT1A1), UGT1A1 (gene 54658); test: LTEA_HepaRG_UGT1A1: Life Technologies and Expression Analysis (LTEA) Assay for UDP glucuronosyltransferase (UGT1A1) using HepaRG (AID 2283538; active = hit-call score of the fitted dose curve at least 0.9, where 1 is the maximum; inactive = score below 0.9); settings: mRNA level, 48 h; actives raise or lower the signal
Outline: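 HepaRG cells, 0.5% DMSO vehicle, 48 h exposure in serum-free induction medium to 8-point half-log series topping at 100 uM, in duplicate. UGT1A1 mRNA by Fluidigm qRT-PCR, normalized to ACTB/GAPDH/POLR2A; bidirectional fit versus DMSO.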

[6] = read-out: UDP glucuronosyltransferase (UGT1A6), UGT1A6 (gene 54578); test: LTEA_HepaRG_UGT1A6: Life Technologies and Expression Analysis (LTEA) Assay for UDP glucuronosyltransferase (UGT1A6) using HepaRG (AID 2283539; active = hit-call score of the fitted dose curve at least 0.9, where 1 is the maximum; inactive = score below 0.9); settings: mRNA level, 48 h; actives raise or lower the signal
Outline: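 qRT-PCR readout of UGT1A6 mRNA (normalized to ACTB/GAPDH/POLR2A) in differentiated HepaRG cells after 48 h chemical exposure; 8 concentrations, top 100 uM, half-log steps, 0.5% DMSO. Bidirectional curve fit relative to DMSO baseline.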

[7] = LTEA_HepaRG_LDH_cytotoxicity: Cytotoxicity Assessment in the Life Technologies and Expression Analysis (LTEA) Assay (AID 2283563);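 for AC50: LDH activity released into spent culture medium as a marker of cell death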
Outline: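 HepaRG (human liver line), 48 h exposure, 8-pt half-log series from 100 uM, 0.5% DMSO vehicle, duplicates. Read-out: LDH in spent medium. Positive-direction fit vs DMSO baseline.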

[8] = ATG_XTT_Cytotoxicity: Cytotoxicity Assessment in the Attagene TRANS-FACTORIAL HepG2 Assay (AID 2283584)
Outline: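 XTT readout of cell number in transfected HepG2 cells, 24 h post-dosing; DMSO serves as negative control and baseline, with activity taken as loss of viability signal.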

[9] = TOX21_p53_BLA_p3_viability: Viability Assessment in the Tox21 HCT-116 p53 Agonism Beta-lactamase Assay, Phase 3 (AID 2283593);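 note: cells exposed to compound for 16 h before reading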
Outline: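 HCT116 cells, 4000/well, dosed 5 h after plating by pin transfer (217-fold dilution from DMSO stock) and incubated 16 h at 37C, 5% CO2. Viability read as ATP luminescence with CellTiter-Glo after 30 min at room temperature.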

[10] = target: Cellular tumor antigen p53 (Homo sapiens) (UniProt P04637); test: TOX21_p53_BLA_p3_ratio: Tox21 HCT-116 p53 Agonism Beta-lactamase Assay, Ratio, Phase 3 (AID 2283596)
Outline: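 HCT116 p53-bla cells (4000/well) given compound in DMSO (217-fold dilution) after 5 h, incubated 16 h at 37C. CCF4-AM substrate 2 h at room temperature; 460/530 nm emission ratio, gain fitted against DMSO.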

[11] = target: Cellular tumor antigen p53 (Homo sapiens) (UniProt P04637); test: TOX21_p53_BLA_p5_ratio: Tox21 HCT-116 p53 Agonism Beta-lactamase Assay, Ratio, Phase 5 (AID 2283599)
Outline: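 HCT-116 p53-bla cells (4000/well) plated 5 h, dosed with compound (217-fold DMSO dilution) for 16 h at 37 C; CCF4-AM substrate 2 h at room temperature. Activity is the 460/530 nm emission ratio (405 nm excitation), fitted in gain-of-signal direction versus DMSO.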

[12] = target: Cellular tumor antigen p53 (Homo sapiens) (UniProt P04637); test: TOX21_p53_BLA_p4_ratio: Tox21 HCT-116 p53 Agonism Beta-lactamase Assay, Ratio, Phase 4 (AID 2283601)
Outline: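 HCT-116 p53 beta-lactamase reporter cells (4000/well) preincubated 5 h, then compound (217-fold dilution of DMSO stock) for 16 h at 37C. CCF4-AM substrate added 2 h at room temperature; 460/530 nm emission ratio fitted upward versus DMSO.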

[13] = Tanguay_ZF_120hpf_MORT_legacy: (Legacy) Oregon State University Tanguay Lab 120 Hour Post-fertilization zebrafish Assay for Mortality (AID 2283633);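 for AC50: fitted as increase in binary mortality versus DMSO negative control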
Outline: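 Brightfield scoring of embryo death (binary) at 24 and 120 hpf; static exposure 6–120 hpf, 28C, sealed and foil-covered. Pronase-dechorionated 5D wild-type larvae, single embryo per well. DMSO 0.64% v/v; trimethyltin chloride 5uM positive control.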

[14] = read-out: X-box binding protein 1 (XBP1), XBP1 (gene 7494); test: LTEA_HepaRG_XBP1: Life Technologies and Expression Analysis (LTEA) Assay for X-box binding protein 1 (XBP1) using HepaRG (AID 2283540; active = hit-call score of the fitted dose curve at least 0.9, where 1 is the maximum; inactive = score below 0.9); settings: mRNA level, 48 h; actives raise or lower the signal
Outline: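 HepaRG, 48 h exposure, 8-pt half-log CRC top 100 uM, 0.5% DMSO vehicle, duplicates. Readout: TaqMan qRT-PCR of XBP1 mRNA, housekeeping-normalised (ACTB/GAPDH/POLR2A); bidirectional fit vs DMSO baseline.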

[15] = TOX21_p53_BLA_p2_viability: Viability Assessment in the Tox21 HCT-116 p53 Agonism Beta-lactamase Assay, Phase 2 (AID 2283591);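 note: compound exposure lasted 16 h at 37 °C; actives lower the ATP signal meaning cytotoxicity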
Outline: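 HCT116 p53-bla cells, 4000/well, dosed after 5 h plating (217-fold dilution of DMSO stocks) and incubated 16 h at 37C. Viability taken as cellular ATP by CellTiter-Glo luminescence after 30 min RT; signal loss marks cytotoxicity.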

[16] = TOX21_p53_BLA_p4_viability: Viability Assessment in the Tox21 HCT-116 p53 Agonism Beta-lactamase Assay, Phase 4 (AID 2283597);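 note: hits lower the luminescence signal meaning cytotoxicity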
Outline: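 We seeded HCT116 p53 reporter cells at 4000/well and waited 5 h. We then added compounds in DMSO at a 217-fold dilution and incubated for 16 h. Viability was read as CellTiter-Glo luminescence after 30 min at RT.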

[17] = TOX21_p53_BLA_p5_viability: Viability Assessment in the Tox21 HCT-116 p53 Agonism Beta-lactamase Assay, Phase 5 (AID 2283600)
Outline: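 Compounds, pinned from DMSO at 217-fold dilution, were left on the cells for 16 h. The viability endpoint was ATP content measured by CellTiter-Glo luminescence, where falling signal reflects cytotoxicity.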

[18] = read-out: Thyroid Hormone Responsive (THRSP), THRSP (gene 7069); test: LTEA_HepaRG_THRSP: Life Technologies and Expression Analysis (LTEA) Assay for Thyroid Hormone Responsive (THRSP) using HepaRG (AID 2283536; active = hit-call score of the fitted dose curve at least 0.9, where 1 is the maximum; inactive = score below 0.9); settings: mRNA level, 48 h; actives raise or lower the signal
Outline: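 Differentiated HepaRG cells treated 48 h in serum-free induction medium with 8 half-log concentrations up to 100 uM (0.5% DMSO), duplicates. THRSP mRNA by TaqMan qRT-PCR normalised to ACTB, GAPDH, POLR2A; bidirectional fit versus DMSO.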

[19] = target: Cellular tumor antigen p53 (Homo sapiens) (UniProt P04637); test: TOX21_p53_BLA_p2_ratio: Tox21 HCT-116 p53 Agonism Beta-lactamase Assay, Ratio, Phase 2 (AID 2283592)
Outline: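 In this cell-based reporter format, HCT116 cells were dosed with chemicals delivered from DMSO by 217-fold dilution and incubated 16 h at 37C. Emission at 460 and 530 nm after 2 h CCF4-AM loading provided the ratio, fitted upward versus DMSO.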

Measured: AC50

Sequence of Cellular tumor antigen p53 (Homo sapiens) (P04637 whole entry, looked up): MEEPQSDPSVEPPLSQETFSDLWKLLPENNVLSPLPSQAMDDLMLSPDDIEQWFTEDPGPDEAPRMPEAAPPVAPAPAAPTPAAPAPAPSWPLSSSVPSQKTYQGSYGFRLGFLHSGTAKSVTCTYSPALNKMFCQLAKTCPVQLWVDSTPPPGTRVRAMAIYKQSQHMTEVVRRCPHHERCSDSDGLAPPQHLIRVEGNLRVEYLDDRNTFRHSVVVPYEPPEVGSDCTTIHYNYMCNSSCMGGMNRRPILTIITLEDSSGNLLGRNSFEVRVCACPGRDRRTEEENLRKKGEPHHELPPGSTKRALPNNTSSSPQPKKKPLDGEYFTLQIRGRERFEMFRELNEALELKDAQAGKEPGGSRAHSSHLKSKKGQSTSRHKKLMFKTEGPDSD

CC(C)N(Cc1ccccc1)C(=O)C(C)(C)C
active: [5] 6.96 µM
not listed: [14] | [15] | [16] | [17] | [18] | [19]
inactive: all other assays above

c1ccc2c(c1)oc1ccccc12
not listed: [3] | [8] | [18] | [19]
inactive: all other assays above

CCCCCCCCn1sccc1=O
inactive: [1] | [2] | TIMP1, TIMP1 (gene 7076) | [3] | [4] | [5] | [14] | [8] | [15] | [10] | [16] | [11] | [17]
active: [7] 79.7 µM | [9] 41.7 µM and 72.5 µM | [10] 55.1 µM | [16] 15.4 µM | [12] 23.7 µM and 46.2 µM | [13] 2.96 µM

Cc1cccc(N)c1N
active: [18] 32.3 µM | [5] 17.2 µM | [14] 50 µM | [16] 26.8 µM
inactive: [1] | [2] | TIMP1, TIMP1 (gene 7076) | [4] | [6] | [7] | [15] | [9] | [10] | [16] | [11] | [17] | [12]

Clc1ccc(Cl)c(Cl)c1
active: [3] 50 µM
not listed: [6] | [13] | [16] | [18]
inactive: all other assays above
